# Compound activity: PubChem, several laboratories
# NTR1 ag – NTR1 (human) agonism | activation, % at 20 µM | P30989 | actives 0.17% (n = 330,000) | NTR1-U2OS beta-arrestin-GFP spot imaging, agonist mode;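 active = activation at or above 40% of the spot to cytoplasm intensity ratio, with at least 20 cells analyzed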;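 also: 0% = DMSO without peptide and 100% = 100 nM NTR1 peptide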
# MEKK2wt PB1 HTS – raises or lowers MEK5 binding to wildtype human MEKK2 PB1 domain; actives 1.1% (n = 290,000); binding response (% of control), % at 10 µM; bead flow cytometry, Alexa488-MEK5 binding to MEKK2 WT; actives lie on both sides; in the data active = binding response below about 67% or above about 130%
# MEKK2mut PB1 HTS – signal of MEK5 binding to mutant human MEKK2 PB1 domain; bead flow cytometry, Alexa488-MEK5 binding to MEKK2 mutant; actives 0.35% (n = 290,000); AID 1530; percent response, % at 10 µM; in the data active = percent response above about 24%, passing the limit was not always enough
# TMEM16A inh – inhibitors of mouse TMEM16A calcium-activated chloride channel; actives 1.2% (n = 310,000); Q8BHY3; normalized B-score (activity score, 25-100; higher = stronger inhibition) at 10 µM; HEK293 TMEM16A/YFP iodide influx fluorescence, ionomycin; AID 588511;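 active = ratio plate-corrected score three or more library SD toward inhibition, starting fluorescence score within five deviations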;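 also: score derived from kinetic fluorescence span divided by baseline fluorescence per well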
# Target sequence (Q8BHY3 whole entry, looked up): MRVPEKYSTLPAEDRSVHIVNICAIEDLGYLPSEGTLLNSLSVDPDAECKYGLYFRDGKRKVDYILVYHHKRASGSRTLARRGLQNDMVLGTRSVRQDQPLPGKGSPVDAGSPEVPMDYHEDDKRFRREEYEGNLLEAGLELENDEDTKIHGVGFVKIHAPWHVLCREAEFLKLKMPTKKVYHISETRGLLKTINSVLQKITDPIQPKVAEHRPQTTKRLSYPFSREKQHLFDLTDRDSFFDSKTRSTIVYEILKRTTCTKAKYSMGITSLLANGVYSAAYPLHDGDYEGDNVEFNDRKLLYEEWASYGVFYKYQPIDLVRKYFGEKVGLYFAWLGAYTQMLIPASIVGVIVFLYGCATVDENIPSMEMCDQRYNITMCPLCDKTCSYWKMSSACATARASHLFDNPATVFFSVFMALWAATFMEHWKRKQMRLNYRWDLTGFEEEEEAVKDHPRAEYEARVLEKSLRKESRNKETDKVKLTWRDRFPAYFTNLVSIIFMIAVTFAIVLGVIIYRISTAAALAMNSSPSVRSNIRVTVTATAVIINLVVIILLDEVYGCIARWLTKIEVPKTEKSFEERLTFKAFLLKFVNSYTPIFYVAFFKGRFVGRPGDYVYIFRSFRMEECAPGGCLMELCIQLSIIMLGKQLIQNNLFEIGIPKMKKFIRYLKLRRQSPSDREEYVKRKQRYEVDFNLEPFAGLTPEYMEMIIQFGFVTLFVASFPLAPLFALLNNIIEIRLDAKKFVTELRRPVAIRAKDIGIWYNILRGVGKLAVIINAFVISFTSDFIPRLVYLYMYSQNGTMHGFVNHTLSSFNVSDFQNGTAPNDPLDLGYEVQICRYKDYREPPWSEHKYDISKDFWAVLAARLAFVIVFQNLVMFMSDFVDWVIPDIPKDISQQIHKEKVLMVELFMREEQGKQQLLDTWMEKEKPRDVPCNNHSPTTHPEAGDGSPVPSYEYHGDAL
# TMEM16A act – activators or potentiators of mouse TMEM16A chloride channel | Q8BHY3 | HEK293 TMEM16A/YFP-H148Q/I152L, iodide quench fluorescence; stronger effect = lower value | B-score at 10 µM | actives 0.3% (n = 340,000) | AID 623877;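 active = fluorescence-ratio B-score plate-corrected deviation score at least 3 library SD below zero, with starting fluorescence score within 5 deviations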;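 also: channel opened by trigger with iodide after compound preincubation; score built on the fluorescence ratio of max minus min over baseline; more negative score means more quench and so TMEM16A activation or potentiation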
# MEKK3 PB1 HTS – MEKK3-MEK5 PB1 interaction, increase or decrease; bead-based flow cytometry, Alexa488-MEK5 binding to MEKK3; actives lie on both sides; 0 = blocked by unlabeled MEK5, 100 = vehicle; binding response (% of control), % at 10 µM; actives 1.4% (n = 290,000);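 active = binding response more than 3 SD above or below the average of its plate-row segment, actives on both sides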;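 also: Alexa488 bead fluorescence after subtracting the streptavidin-only scavenger bead signal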
# MEKK2wt confirm – raises or lowers MEK5 binding to wildtype human MEKK2, retest. shares compounds with MEKK3 PB1 HTS. bead flow cytometry, Alexa488-MEK5 binding to MEKK2 WT; actives lie on both sides. binding response (% of control), % at 10 µM. actives 2.4% (n = 5,900). AID 1892; in the data active = binding response below about 16% or above about 210%; inactive = in between
# MEKK2mut confirm – signal of MEK5 binding to mutant human MEKK2, retest | percent response, % at 10 µM | actives 2% (n = 5,900) | shares compounds with MEKK3 PB1 HTS | AID 1893 | bead flow cytometry, Alexa488-MEK5 binding to MEKK2 mutant; in the data active = percent response mostly above about 71%, no sharp cut-off; inactive = mostly below about 38%;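 also: higher means compound restores mutant binding toward wildtype level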
# MEKK3 confirm – confirmation of inhibitors of MEK5 binding to human MEKK3; shares compounds with MEKK3 PB1 HTS; bead flow cytometry, Alexa488-MEK5 binding to MEKK3; stronger effect = lower value; binding response (% of control), % at 10 µM; actives 1.8% (n = 5,900); AID 1894;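 active = binding response below 72% of control, or above a set upper limit, though filed actives all read lower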;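 also: 100% = DMSO only wells and 0% = binding blocked by excess unlabeled MEK5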
# Starred values were filed as active, the others as inactive; i = inactive; . = no result shown; [ ] = remark or other dose. Compounds with a hit are over-represented: about 3.4% of the library has one in this group of screens.
SMILES,NTR1 ag,MEKK2wt PB1 HTS,MEKK2mut PB1 HTS,TMEM16A inh,TMEM16A act,MEKK3 PB1 HTS,MEKK2wt confirm,MEKK2mut confirm,MEKK3 confirm
NS(=O)(=O)c1ccc(NC(=O)c2ccc(F)cc2F)c(NC(=O)c2ccc(F)cc2F)c1,-2,102,6,i,i,100,.,.,.
CCCCC(CC)Cn1c(N)c(C#N)c2nc3ccccc3nc21 (stereo unspecified),24,183*,54*,i,i,118,100,-1,105
CCn1c(O)c(/C=C/C=C/C=Nc2ccccc2)sc1=S,1,59*[inhibitor],-1,i,i,87,84,-7,93
Cc1nn(-c2ccccc2)nc1CNC(=O)CC(C)(C)C,2,98,1,i,i,100,.,.,.
O=C(O)C1C2C=CC(C2)C1C(=O)Nc1ccc(Cl)c(Cl)c1 (stereo unspecified),1,104,26*,i,i,103,96,-1,98
Nc1ccc(S(=O)(=O)Nc2nccc(/C=C/c3ccccc3F)n2)cc1,0,116,0,i,i,134*,95,-3,97
O=C(O)C(c1ccccc1)N1C(=O)/C(=C\c2ccc(-c3ccc(Br)cc3)o2)SC1=S (stereo unspecified),-3,65*[inhibitor],-14,.,i,87,76,-10,94
CCOP(=O)(c1ccccc1)C(O)c1ccc(F)cc1 (stereo unspecified),1,107,0,i,i,144*,61,-16,86
CCCC[C@@H](CNC)NC[C@H](NCCCCC1CCCCC1)C(C)C,24,133,30*,i,i,102,143,21,109
CCN1C(=O)C(CC(=O)Nc2ccc(OC)cc2)N(Cc2ccc3c(c2)OCO3)C1=S (stereo unspecified),0,101,-2,i,i,100,.,.,.
CCCCN(C)C(=O)C1CCN(Cc2cccnc2)CC1,0,118,27*,i,i,112,96,-5,102
COc1ccc(-c2ccc(SCC(=O)N3c4ccccc4CC3C)nn2)cc1OC (stereo unspecified),4,117,9,i,i,122*,107,2,100
CCN1C(=O)C(CC(=O)Nc2ccc(F)cc2)N(CCCN2CCN(c3ccc(F)cc3)CC2)C1=S (stereo unspecified),9,143*,25,i,i,107,133,25,108
Cc1cc(-c2csc(N)n2)c(C)n1CCC(C)C,-2,59*,-2,i,i,101,.,.,.
Cc1nn(S(=O)(=O)c2cccc([N+](=O)[O-])c2)c(C)c1Br,1,94,-2,i,i,96,.,.,.
Cc1ccc(N2CCCCn3c2nc2c3c(=O)n(CC(=O)O)c(=O)n2C)cc1,0,105,9,i,i,104,.,.,.
CC(C(=O)Nc1sc2c(c1C#N)CCCCC2)N1C(=O)c2ccccc2C1=O (stereo unspecified),2,94,1,i,i,101,.,.,.
Cc1cccc(NC(=S)NCc2ccc3c(c2)cc(C)n3C)c1C,1,66*[inhibitor],5,i,i,78*[inhibitor],104,1,103
CC1=CS(=O)(=O)CC1Sc1ncn[nH]1 (stereo unspecified),-2,76,5,i,i,64*[inhibitor],42,0,81
COc1ccc(/C=C2\SC(N3CCc4ccccc4C3)=NC2=O)cc1,1,103,1,i,i,131*,95,-10,99
COCCNC(=O)CN(c1cc(Cl)ccc1OC)S(=O)(=O)c1ccc(C)c([N+](=O)[O-])c1,0,104,0,i,i,128*,12*[inhibitor],-29,71*
Oc1c(Br)cc(C=Nc2ccc3nc(-c4ccccc4)[nH]c3c2)c(O)c1Br,2,56*[inhibitor],-26,i,i,88,78,-10,95
CC(=O)c1ccc(NC(=O)[C@@H]2CCCN2C(=O)OC(C)(C)C)cc1,-1,105,5,i,i,104,.,.,.
CCOC(=O)c1c(C)n(C)c2ccc(OCC(O)CNCCc3ccccc3)cc12 (stereo unspecified),7,137,17,i,i,105,.,.,.
COc1ccc(C[C@@H]2CN3C(=NC[C@@H]3Cc3ccc(O)cc3)N2C[C@H](C)NC(=O)CCC2CCCCC2)cc1,13,135*,9,i,i,1.0*[inhibitor],155,53,107
SMILES,NTR1 ag,MEKK2wt PB1 HTS,MEKK2mut PB1 HTS,TMEM16A inh,TMEM16A act,MEKK3 PB1 HTS,MEKK2wt confirm,MEKK2mut confirm,MEKK3 confirm
Cc1ccccc1C(=O)NC1CCN(CC(=O)Nc2ccccc2)CC1,0,108,4,i,i,105,.,.,.
N=c1c2c(-c3ccccc3)c(-c3ccccc3)n(Cc3ccccc3)c2ncn1CCCn1ccnc1,34,146*,12,i,i,105,170,58,110
Cc1ccc(/C=c2/sc3nnc(-c4ccccc4Cl)n3c2=O)o1,0,94,0,i,i,102,.,.,.
Cc1ccc(NC(=O)CN(C)C(=O)CN2C(=O)NC(C)(c3ccccc3)C2=O)cc1 (stereo unspecified),0,91,-5,i,i,79*[inhibitor],101,3,101
Cc1cc(C(=O)CSc2nnnn2C)c(C)n1-c1ccc2c(c1)OCCO2,-3,93,-2,i,i,99,.,.,.
CCOC(=O)Cc1c(C)nc2c(-c3ccccc3OC)c(C)nn2c1C,-3,93,1,i,i,94,.,.,.
Cc1cccc2sc(NNC(=O)c3ccc(S(=O)(=O)N4CCc5ccccc5C4)cc3)nc12,11,82,-6,i,i,86,.,.,.
NNc1nc(-c2ccccc2)nc2sc3c(c12)CCCC3,1,114,1,i,i,142*,103,15,106
Cc1ccc(C(=O)Nc2cccnc2)cc1S(=O)(=O)N1CCCCCC1,2,103,-1,i,i,99,.,.,.
O=S(=O)(Nc1ccc2c(c1)OCCO2)c1ccc(F)c(F)c1,-1,106,7,i,i,101,.,.,.
CCc1ccc(C2=Nn3c(nnc3-c3cccs3)SC2)cc1,9,119,5,i,i,126*,95,-2,100
CCOC(=O)c1cc(-c2ccccc2)sc1NC(=O)CCN1C(=O)c2ccccc2C1=O,1,32*[inhibitor],1,i,i,97,99,-6,98
